Laboratory results: PubChem BioAssay (NCATS)
Records with an inconclusive call do not appear. Active and inactive are the calls of the source. Unless noted, calls follow the shape of the dose curve; as a rule, active = well fitted curve in the direction sought with a large enough effect; inconclusive = small, poorly fitted or top-dose-only effect, or another doubt; inactive = no such curve, though single readings can be large; an effect the other way counts as inactive or inconclusive.

Columns and labels:
[1] = Cellular Toxicity (caspase-3) HepG2 (AID 654); also: potency is read from the fitted curve at half-maximal effect;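 as to caspase-3 activation: cells exposed to compound for 16 hours before reading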
In short: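 Cells plated 5 hr at 37 °C, compound added, incubated 16 hr at 37 °C. Caspase-Glo 3/7 reagent followed, 20 min at room temperature, then luminescence read. Activation scored as signal increase; AC50 from Hill fit.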

[2] = Cellular Toxicity (caspase-3) Jurkat (AID 655);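 also: cells exposed to compound for 16 h at 37 °C before reading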; also: potency is read from the fitted curve at half-maximal effect
In short: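 qHTS in human Jurkat T-cell leukemia line: 16 hr compound treatment at 37 °C, caspase-3/7 activity measured by Caspase-Glo luminescence. AC50 derived from Hill equation.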

[3] = Cellular Toxicity (caspase-3) HUV-EC-C (AID 656)
In short: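 Concentration-dependent caspase 3/7 induction was assessed in HUV-EC-C cells exposed for 16 hours. Data scaled between DMSO and tamoxifen (100 uM) controls.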

[4] = Cellular Toxicity (caspase-3) SHSY5Y (AID 657);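 also: cells exposed to compound for 16 hours at 37 °C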; also: potency is read from the fitted curve at half-maximal effect
In short: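 Readout: caspase-cleaved peptide-aminoluciferin substrate driving luciferase light in SH-SY5Y neuroblastoma cells after 16 h treatment. Response normalized to DMSO and 10 uM staurosporine controls.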

[5] = Cellular Toxicity (caspase-3) BJ (AID 658)
In short: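 Readout: Caspase-Glo 3/7 luminescence increase in BJ cells after 16 hr treatment at 37 °C. Staurosporine and tamoxifen served as positive controls; AC50 values came from Hill modelling of data normalized to DMSO and 10 uM staurosporine.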

[6] = Cellular Toxicity (caspase-3) MRC-5 (AID 659);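 also: cells exposed to compound for 16 h at 37 °C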
Description: (§1) NIH Chemical Genomics Center [NCGC]
(§2) NIH Molecular Libraries Screening Centers Network [MLSCN]
(§3) National Institutes of Environmental Health Sciences [NIEHS]
(§4) National Toxicology Program [NTP]
We have developed a 1536-well cell-based assay for quantitative high throughput screening (qHTS) against a number of cell lines to determine in vitro caspase 3/7 activity of small molecules. This particular assay uses the MRC-5 cell line which is derived from human normal lung fibroblasts.
(§5) NCGC Assay Protocol Summary:
(§6) The Caspase-Glo 3/7 assay (Promega) is a homogeneous method to measure caspase-3 and caspase-7 activities in cultured cells. The quantitation of caspase 3/7 activity is based on the cleavage of a peptide-aminoluciferin substrate. After caspase cleaves the substrate the free aminoluciferin is liberated and serves as the substrate of luciferase, which generates the light. The luminescent signal is proportional to amount of caspase 3/7 activity present.
(§7) Using the Caspase-Glo 3/7 assay, the amount of caspase 3/7 activity was measured in the MRC-5 line with complete culture medium following compound treatment for 16 hours. The assay was performed in opaque white 1536-well plates. In the screen, tamoxifen and staurosporine were used as positive controls. Library compounds were measured for their ability to cause the activation of caspase 3/7 in the cell line, as reflected by an increase in luminescence signal, in a concentration-dependent manner. Data were normalized to the controls for basal activity (DMSO only) and 100% stimulation (10 uM staurosporine). AC50 values were determined from concentration-response data modeled with the standard Hill equation.
qHTS protocol for caspase 3/7 assay in MRC-5 cells
(§8) [Step] [Parameter] [Value] [Description]
1. Reagent; 5 uL; 1500 MRC-5 cells/well
(§9) 2. Time; 5 hr; 37 °C incubation
4. Controls; 23 nL; Tamoxifen 0.23 uM to 100 uM & staurosporine 1.4 pM to 100 uM
(§10) 5. Time; 16 hr; 37 °C incubation
(§11) 6. Reagent; 5 uL; Caspase-Glo 3/7 reagent
7. Time; 1 hr; Room Temperature
(§12) 8. Detection; Luminescence; Viewlux plate reader
Keywords: caspase 3/7, apoptosis, MRC-5 cell line, luminescence, NTPHTS, NTPHTS_NCGC, NIEHS, EPA, DSSTox, MLSMR, MLSCN, NIH Roadmap, qHTS, NCGC

[7] = Cellular Toxicity (caspase-3) Mesangial (AID 660); conditions: Potency: caspase-3 activation;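 also: combined caspase 3 and 7 activity read by Caspase-Glo luminescence; cells exposed to compound for 16 h before the caspase read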; also: potency is read from the fitted curve at half-maximal effect
Description: as §1, §2, §3, §4
We have developed a 1536-well cell-based assay for quantitative high throughput screening (qHTS) against a number of cell lines to determine in vitro caspase 3/7 of small molecules. This particular assay uses the mesangial cell line which is derived from normal human renal glomeruli.
as §5, §6
as §7, with “mesangial cell” for “MRC-5”, “doxorubicin” for “staurosporine”, “(100” for “(10”, “tamoxifen).” for “staurosporine).”
qHTS protocol for caspase 3/7 assay in mesangial cell line
as §8
1. Reagent; 5 uL; 1000 mesangial cells/well
as §9
4. Controls; 23 nL; Tamoxifen 0.23 uM to 100 uM & doxorubicin 7.0 pM to 100 uM
as §10, §11
7. Time; 20 min; Room Temperature
as §12
Keywords: caspase 3/7, apoptosis, mesangial cell line, luminescence, NTPHTS, NTPHTS_NCGC, NIEHS, EPA, DSSTox, MLSMR, MLSCN, NIH Roadmap, qHTS, NCGC

[8] = Cellular Toxicity (caspase-3) SK-N-SH (AID 661); also: potency is read from the fitted curve at half-maximal effect
In short: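 Human neuroblastoma SK-N-SH, 1500 cells/well, 5 hr pre-incubation, then compound 16 hr, 37 °C. Caspase-Glo 3/7 reagent, 1 hr RT, luminescence. Norm. to DMSO/10 uM staurosporine; Hill-fit AC50.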

[9] = Cellular Toxicity (caspase-3) H-4-II-E (AID 663); conditions: Potency: caspase-3 activation; also: potency is read from the fitted curve at half-maximal effect;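 as to caspase-3 activation: cells exposed to compound for 16 hr before readout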
In short: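 Apoptosis induction is scored as increased luminescence from caspase 3/7 substrate cleavage in rat hepatoma H-4-II-E cells exposed to compound for 16 hr. Activity is scaled between DMSO and 100 uM tamoxifen.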

[10] = target: 3',5'-cyclic-AMP phosphodiesterase 4B (Homo sapiens) (UniProt Q07343); assay: qHTS Assay for Inhibitors of PDE-IV (AID 607; active = well fitted activation curve with a large enough effect in the main read-out, with a control signal flat, not every such curve was filed as active)
In short: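 ACTOne HEK293 cells carry a modified cAMP-gated CNG channel and express endogenous PDE4; plated 1000 cells/well, compounds up to 22.9 uM final. Membrane-potential dye fluorescence (ex 535/em 590) was read; parental cells received 10 uM forskolin + 100 uM RO 20-1724.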

Measured: Potency

Sequence of 3',5'-cyclic-AMP phosphodiesterase 4B (Homo sapiens) (Q07343 whole entry, looked up): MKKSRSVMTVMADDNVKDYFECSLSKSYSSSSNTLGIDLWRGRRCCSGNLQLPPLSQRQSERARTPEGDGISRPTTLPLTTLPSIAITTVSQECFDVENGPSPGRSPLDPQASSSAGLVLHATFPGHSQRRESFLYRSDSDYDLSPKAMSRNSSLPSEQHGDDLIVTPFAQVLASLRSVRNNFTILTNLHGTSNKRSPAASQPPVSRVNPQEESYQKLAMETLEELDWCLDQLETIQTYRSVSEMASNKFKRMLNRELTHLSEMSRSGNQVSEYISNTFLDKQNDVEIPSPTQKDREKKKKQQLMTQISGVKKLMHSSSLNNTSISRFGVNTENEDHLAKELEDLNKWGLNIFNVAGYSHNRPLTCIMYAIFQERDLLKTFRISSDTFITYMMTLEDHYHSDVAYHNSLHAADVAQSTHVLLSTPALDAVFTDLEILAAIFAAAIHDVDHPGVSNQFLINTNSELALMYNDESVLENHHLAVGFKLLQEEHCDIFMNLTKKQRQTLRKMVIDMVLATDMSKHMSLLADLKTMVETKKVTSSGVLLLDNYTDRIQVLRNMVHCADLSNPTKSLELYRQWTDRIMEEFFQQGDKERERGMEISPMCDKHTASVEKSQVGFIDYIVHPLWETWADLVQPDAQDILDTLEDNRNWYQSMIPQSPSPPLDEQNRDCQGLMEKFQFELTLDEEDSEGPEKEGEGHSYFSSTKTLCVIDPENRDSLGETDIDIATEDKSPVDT

O=C(CCl)c1ccc(Cl)cc1Cl
active: [2] 0.251 µM | [4] 2.51 µM | [8] 1.58 µM
not listed: [9] | [10]
inactive: all other assays above

CN(C)C(=S)SSC(=S)N(C)C
active: [2] 0.0631 µM | [7] 0.398 µM
not listed: [10]
inactive: all other assays above

CCCCCCCCCCCC[N+](C)(C)CCOc1ccccc1
active: [1] 39.8 µM
inactive: [3] | [4] | [7]

C[C@@H]1C[C@@H]([C@H](O)CC2CC(=O)NC(=O)C2)C(=O)[C@@H](C)C1
active: [9] 15.8 µM
not listed: [2] | [10]
inactive: all other assays above

OC(c1ccccc1)(c1ccccc1)C1CCNCC1
inactive: [10]

c1ccc2nc(N3CCNCC3)ccc2c1
inactive: [10]

CNC(=O)Oc1cccc2ccccc12
not listed: [10]
inactive: all other assays above

COC(=O)C1=CCCN(C)C1
inactive: [10]

CC[n+]1c(-c2ccccc2)c2cc(N)ccc2c2ccc(N)cc21
not listed: [10]
inactive: all other assays above

CN1[C@@H]2CC[C@H]1CC(OC(=O)c1cc(Cl)cc(Cl)c1)C2 (some centres not stated)
inactive: [10]

CCCCCCCCC(=O)NCc1ccc(O)c(OC)c1
inactive: [10]

Oc1c(Br)cc(Br)cc1Br
not listed: [2] | [10]
inactive: all other assays above

O=C(O)c1nn(Cc2ccc(Cl)cc2Cl)c2ccccc12
inactive: [10]

C[C@H](N)[C@H](O)c1ccc(O)c(O)c1
inactive: [10]

COP(=O)(OC)OC=C(Cl)Cl
not listed: [10]
inactive: all other assays above

O=C(CCCN1CCC(n2c(=O)[nH]c3ccccc32)CC1)c1ccc(F)cc1
inactive: [10]

Oc1ccc2[nH]cc(CCCCN3CC=C(c4ccccc4)CC3)c2c1
inactive: [10]

COc1ccc(CN2CCNCC2)c(OC)c1OC
inactive: [10]

COc1ccc(C(=O)N2CCCC2=O)cc1
inactive: [10]

NC(=O)CN1CCCC1=O
inactive: [10]

CC(C)[N+](C)(CCC(C(N)=O)(c1ccccc1)c1ccccc1)C(C)C
inactive: [10]
